From PubChem BioAssay (Tox21)
Where “and” joins values, the source holds several entries; their conditions need not be identical. Equal entries are not always repeated. Results filed as inconclusive are left out. Calls of active or inactive are those of the source. Unless noted, calls come from the whole dose curve; as a rule, active = well fitted curve in the direction sought with a large enough effect in the repeat runs; inconclusive = weak or mixed curves; inactive = flat fitted curve, though single readings scatter.

Legend:
[1] = qHTS assay to test for compound auto fluorescence at 460 nm (blue) in HEK293 cell free culture (AID 720681)
How it was run: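 Blue fluorescence (Ex 405/Em 460 nm, triamterene-equivalent) was read immediately after pin transfer of compound or DMSO into medium (DMEM, 10% FBS) without cells.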

[2] = qHTS assay to test for compound auto fluorescence at 535 nm (green) in HEK293 cell free culture (AID 720682)
How it was run: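 Green-channel intensity (Ex/Em 485/535 nm) was recorded from compound-treated wells containing only DMEM with 10% FBS. Fluorescein provided the equivalency standard.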

[3] = qHTS assay to test for compound auto fluorescence at 590 nm (red) in HEK293 cell free culture (AID 720683)
How it was run: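 Red-channel autofluorescence of compounds in culture medium (DMEM, 10% FBS), no cells, measured at 540/590 nm. Rose Bengal sodium is the reference fluorophore for equivalence.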

[4] = qHTS assay to test for compound auto fluorescence at 590 nm (red) in HepG2 cell free culture (AID 720684)
How it was run: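 Plate contents were MEM with 10% FBS plus test compound or DMSO, no cells. Fluorescence was recorded with 540 nm excitation and 590 nm emission.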

[5] = qHTS assay to test for compound auto fluorescence at 460 nm (blue) in HepG2 cell free culture (AID 720685)
How it was run: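 Compound (23 nL) or DMSO pinned into cell-free MEM with 10% FBS; blue fluorescence read at 405/460 nm excitation/emission, expressed as auto-fluorescence equivalency to triamterene.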

[6] = qHTS assay to test for compound auto fluorescence at 535 nm (green) in HepG2 cell free culture (AID 720686)
[7] = qHTS assay to test for compound auto fluorescence at 460 nm (blue) in HepG2 cells (AID 720687)
How it was run: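 Blue-channel autofluorescence (Ex/Em 405/460 nm, triamterene-equivalent) was measured after 1 hr compound exposure at 37 C, 5% CO2. Cells were HepG2, plated overnight at 37 C in MEM plus 10% FBS.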

[8] = target: Glucocorticoid receptor (Homo sapiens) (UniProt P04150); experiment: qHTS assay to identify small molecule agonists of the glucocorticoid receptor (GR) signaling pathway (AID 720691; active = well fitted activation curve with a large enough effect in the signal ratio in the repeat runs, not every such curve was filed as active; the % refers to the signal ratio; note: potency is the fitted concentration of half-maximal effect)
Sequence of Glucocorticoid receptor (Homo sapiens) (P04150 whole entry, looked up): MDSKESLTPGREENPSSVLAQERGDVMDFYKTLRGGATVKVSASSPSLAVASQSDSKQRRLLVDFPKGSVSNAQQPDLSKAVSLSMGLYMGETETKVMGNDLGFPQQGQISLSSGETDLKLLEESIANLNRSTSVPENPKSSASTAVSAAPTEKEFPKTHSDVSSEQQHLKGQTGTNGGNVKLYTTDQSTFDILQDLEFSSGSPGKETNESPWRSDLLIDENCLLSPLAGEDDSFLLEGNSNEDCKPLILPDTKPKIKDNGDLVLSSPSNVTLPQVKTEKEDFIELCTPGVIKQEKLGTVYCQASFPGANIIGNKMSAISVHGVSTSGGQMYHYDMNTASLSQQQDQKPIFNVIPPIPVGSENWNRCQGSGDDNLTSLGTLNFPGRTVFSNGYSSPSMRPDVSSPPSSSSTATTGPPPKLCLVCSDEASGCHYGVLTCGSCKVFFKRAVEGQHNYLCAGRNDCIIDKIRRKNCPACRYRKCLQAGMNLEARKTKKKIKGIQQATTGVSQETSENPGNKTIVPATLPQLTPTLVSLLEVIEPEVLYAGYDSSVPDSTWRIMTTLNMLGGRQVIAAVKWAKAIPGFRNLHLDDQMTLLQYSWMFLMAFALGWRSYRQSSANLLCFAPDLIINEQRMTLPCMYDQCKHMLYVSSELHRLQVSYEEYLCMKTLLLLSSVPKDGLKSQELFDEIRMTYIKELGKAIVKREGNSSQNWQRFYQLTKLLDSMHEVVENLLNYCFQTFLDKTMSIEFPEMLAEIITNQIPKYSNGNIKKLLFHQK
How it was run: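 Beta-lactamase reporter activity, read as fluorescence intensity, was measured in GR-bla HeLa cells exposed to compounds for 18 h at 37 C and then loaded with LiveBLAzer B/G FRET substrate for 2 h at room temperature.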

[9] = target: Glucocorticoid receptor (Homo sapiens) (UniProt P04150); experiment: qHTS assay to identify small molecule antagonists of the glucocorticoid receptor (GR) signaling pathway (AID 720692; active = well fitted inhibition curve with a large enough effect in the signal ratio in the repeat runs, not every such curve was filed as active; the % refers to the signal ratio)
How it was run: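 Fluorescence from cleaved LiveBLAzer B/G FRET substrate reports GRE-driven beta-lactamase in HeLa cells; compounds are tested against 5 nM dexamethasone (final) over 18 h at 37 C, substrate incubation 2 h at room temperature.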
% is set by controls: 0 for no effect and ±100 for the full control effect.

CCCC(=O)c1ccccc1
inactive: Potency [1] | Potency [2] | outcome [3] | outcome [4] | Potency [5] | Potency [6] | Potency [7] | Potency [8] | Potency [9]

BrC1CCC(Br)C(Br)CCC(Br)C(Br)CCC1Br (centres undefined)
inactive: Potency [1] | Potency [2] | outcome [3] | outcome [4] | Potency [5] | Potency [6] | Potency [7]

Cc1cc(C(C)(C)C)c(O)c(C(C)(C)C)c1
inactive: Potency [1] | Potency [2] | outcome [3] | outcome [4] | Potency [5] | Potency [6] | Potency [7] | Potency [8]

Oc1ccc(Cl)cc1Cc1cc(Cl)ccc1O
inactive: Potency [1] | Potency [2] | outcome [3] | outcome [4] | Potency [5] | Potency [6] | Potency [7]

CCCCCCCCCCCCCCCCCl
inactive: fluorescence, % of fluorescent control [1] -0.061% [at 18.6 µM] | activity change [2] -0.0974% [at 18.6 µM, active compounds read high] | fluorescence, % of fluorescent control [3] -0.466% [at 18.6 µM] | fluorescence, % of Rose Bengal [4] -0.0105% [at 18.6 µM] | fluorescence, % of fluorescent control [5] -0.0526% [at 18.6 µM] | fluorescence, % of fluorescein control [6] -0.0406% [at 18.6 µM] | Potency [8] | Potency [9]

Cc1cccc([N+](=O)[O-])c1C(=O)O
inactive: Potency [1] | Potency [2] | outcome [3] | outcome [4] | Potency [5] | Potency [6] | Potency [8] | Potency [9]

CCOc1ccc2c(c1)C(C)=CC(C)(C)N2
inactive: Potency [1] | Potency [2] | outcome [3] | outcome [4] | Potency [5] | Potency [6] | Potency [7]

COc1ccc(Cc2cnc(N)nc2N)cc1OC
inactive: Potency [1] | Potency [2] | outcome [3] | Potency [5] | Potency [6] | Potency [8]

COc1nc(C)nc(Cl)c1NC1=NCCN1
inactive: fluorescence, % of fluorescent control [1] 0.165% [at 18.6 µM] | activity change [2] 0.0521% [at 18.6 µM, active compounds read high] | fluorescence, % of fluorescent control [3] 0.101% [at 18.6 µM] | fluorescence, % of Rose Bengal [4] 0.527% [at 18.6 µM] | fluorescence, % of fluorescent control [5] 0.0137% [at 18.6 µM] | fluorescence, % of fluorescein control [6] 0.0146% [at 18.6 µM] | fluorescence, % of fluorescent control [7] 0.0089% [at 18.6 µM] | Potency [8] | Potency [9]

CNC1(C)C2CCC(C2)C1(C)C (centres undefined)
inactive: Potency [1] | Potency [2] | outcome [3] | outcome [4] | Potency [5] | Potency [6] | Potency [8] | Potency [9]

CC(=O)O[C@]1(C(C)=O)CC[C@H]2[C@@H]3C[C@H](C)C4=CC(=O)CC[C@]4(C)[C@H]3CC[C@@]21C
inactive: Potency [1] | Potency [2] | outcome [3] | outcome [4] | Potency [5] | Potency [6] | Potency [7]
active: Potency [8] 37.9 nM and 21.9 nM

O
inactive: Potency [1] | Potency [2] | outcome [3] | Potency [5] | Potency [6] | Potency [7]

CC1COC(=O)O1 (centres undefined)
inactive: Potency [1] | Potency [2] | outcome [3] | outcome [4] | Potency [5] | Potency [6] | Potency [7] | Potency [8] | Potency [9]

Cc1occc(=O)c1OC(=O)C(C)C
inactive: Potency [1] | Potency [2] | outcome [3] | outcome [4] | Potency [5] | Potency [6] | Potency [7] | Potency [8] | Potency [9]
